Assay outcomes deposited in PubChem BioAssay by several laboratories.
MIN6 prolif: inducers of MIN6 beta-cell proliferation, primary screen, ATP luminescence, uHTS | MIN6 cells proliferation, ATPlite luminescence, 48 h; cells starved in 0.2% serum; 100% = growth in 10% serum | proliferation, % at 10 µM | 0.29% of 330,000 active | AID 2380, 2010;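 active = compounds whose signal lies at least 3.5 SD above the mean of all wells on their plate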;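 also: 0% = DMSO-treated cells in low-serum medium and 100% = 10% serum control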
PfM18AAP inh-1: PfM18AAP inhibitors, malaria aminopeptidase, primary screen, biochemical, QFRET, recombinant enzyme; M18 aspartyl aminopeptidase (Plasmodium falciparum 3D7); H-Glu-NHMec fluorogenic cleavage; inhibition, % at 7.35 µM; 1.2% of 290,000 active; AID 1822, 2009;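 active = inhibition above the campaign mean inhibition over all tested compounds plus 3 SD, cut at about 28% in these data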;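 also: 0% = plate median of test compound wells and 100% = 2 mM ZnCl2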
ALR inh: inhibitors of human ALR sulfhydryl oxidase, primary screen, biochemical, H2O2 detection, HRP-luminol luminescence, single point; purified ALR, DTT oxidation; inhibition, % (concentration not given with the values); 3.8% of 290,000 active;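 active = mean replicate inhibition above about 79%, with every replicate also reaching it, limit read from the data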
Target sequence (P55789 whole entry, looked up): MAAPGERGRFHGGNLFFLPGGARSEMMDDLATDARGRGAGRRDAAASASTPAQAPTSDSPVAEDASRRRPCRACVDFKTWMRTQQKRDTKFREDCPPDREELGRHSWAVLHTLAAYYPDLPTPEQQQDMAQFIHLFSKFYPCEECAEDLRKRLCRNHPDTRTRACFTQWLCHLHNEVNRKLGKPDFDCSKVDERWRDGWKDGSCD
JMJD2C inh: inhibitors of GASC-1 histone demethylase, primary screen, biochemical, fluorescence, DELFIA europium; Lysine-specific demethylase 4C (Homo sapiens), Q9H3R0; GST-JMJD2C(1-420) H3K9me3 demethylation; inhibition, % at 2.35 µM; 0.069% of 330,000 active; AID 2099, 2009;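 active = more than half of a compound's replicate wells show inhibition beyond 50%, single wells judged on their own value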;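 also: signal counts dimethyl H3K9 product captured on neutravidin plate; 0% = median of DMSO wells and 100% = 0.3 times that DMSO median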
Target sequence (Q9H3R0 1-420 limits assumed): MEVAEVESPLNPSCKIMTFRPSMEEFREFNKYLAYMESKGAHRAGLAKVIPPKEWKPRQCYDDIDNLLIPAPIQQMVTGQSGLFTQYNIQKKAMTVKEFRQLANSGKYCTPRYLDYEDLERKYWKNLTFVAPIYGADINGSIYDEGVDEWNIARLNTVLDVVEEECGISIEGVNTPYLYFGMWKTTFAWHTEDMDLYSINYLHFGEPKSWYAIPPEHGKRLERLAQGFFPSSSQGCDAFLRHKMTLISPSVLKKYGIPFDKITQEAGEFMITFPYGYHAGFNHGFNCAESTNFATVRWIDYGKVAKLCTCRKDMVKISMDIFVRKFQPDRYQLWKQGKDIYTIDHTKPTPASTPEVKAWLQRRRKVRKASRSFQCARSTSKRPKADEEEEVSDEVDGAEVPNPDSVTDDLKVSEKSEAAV
SMARCA2 act: SMARCA2 (BRM) function activators, primary screen, cell-based, luminescence, high throughput. MG213 cells, MMTV-luciferase reporter, dexamethasone, overnight. activation, % at 9.1 µM. 1% of 370,000 active. AID 652017, 2013; in the data active = activation above about 7.8%;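 also: 0% = vehicle wells and 100% = reference activator wells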
Exocytosis inh: LAMP-1 surface exposure blockers, TALL-104 cells – cell-based, flow cytometry, MLPCN library, primary screen. AID 651702, 2012. 0.66% of 360,000 active. inhibition, % at 10 µM. TALL-104 LAMP-1 surface exposure; cells stimulated with thapsigargin and PMA;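 active = inhibition above about 55%, limit read from the data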
PfM18AAP inh-2: PfM18AAP inhibitors, malaria aminopeptidase, confirmation, biochemical, QFRET, recombinant enzyme, triplicate. shares compounds with PfM18AAP inh-1. H-Glu-NHMec fluorogenic cleavage. inhibition, % at 7.35 µM. 28% of 2,400 active. AID 2170, 2009;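 active = mean inhibition over replicate wells above the hit cutoff set for the earlier primary screen, cut at about 29% in these data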;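 also: 0% = median of test compound wells and 100% = 2 mM ZnCl2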
CTSL1 counter: cathepsin L1 inhibitors, retest, confirmation, counter-screen for PFM18AAP inhibitor project, biochemical, QFRET, triplicate | purified cathepsin L1, Z-Leu-Arg-MCA fluorescence | shares compounds with PfM18AAP inh-1 | 2,400 tested, under 10 active | inhibition, % at 5.96 µM | AID 2178, 2009;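 active = average inhibition across replicates above the hit cutoff set in the earlier primary screen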;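 also: 0% = median of test compound wells and 100% = Z-Phe-Ala-diazomethylketone 1 µM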
Starred values were filed as active, the others as inactive; nt = no result given. In the library only some 5.4% were active in any assay of this set; here they are far more common.

SMILES	MIN6 prolif	PfM18AAP inh-1	ALR inh	JMJD2C inh	SMARCA2 act	Exocytosis inh	PfM18AAP inh-2	CTSL1 counter
Cc1cc(C)c(S(=O)(=O)Nc2ccc(O)c(Sc3ncn[nH]3)c2)cc1C	-2	52*	49	30	0	-2	22	2
Cc1cccc(NC(=O)Nc2ccccc2C(=O)N2CCCC2)c1	nt	nt	nt	nt	1	nt	nt	nt
O=C(N[C@@H](Cc1cccnc1)C(=O)N1CCC[C@H]1C(=O)NCCc1ccccc1Cl)C1CCCC1	nt	nt	nt	nt	0	nt	nt	nt
C/C(=N\NC(=O)CC#N)c1ccc(Oc2ccccc2)cc1	-3	33*	0	4	-2	-3	-28	2
O=C(NNc1cccc(Cl)n1)c1ccc(Cl)cc1Cl	-4	23	-4	4	2	1	nt	nt
Cc1ccc(-n2c(O)c(/C=N/c3ncn[nH]3)c3ccccc3c2=O)cc1	-4	37*	nt	3	1	-4	-16	6
CC(=O)c1cccc(NC(=O)C2Cc3c(-c4ccco4)ccnc3O2)c1 (configuration not stated)	nt	nt	nt	nt	-5	0	nt	nt
O=C(CSc1nnc(-c2cccs2)n1Cc1ccco1)Nc1ccc(Oc2ccccc2)cc1	nt	nt	nt	nt	1	nt	nt	nt
CC(C)NC(=O)Nc1n[nH]c(Nc2ccc(Cl)cc2)n1	-3	40*	50	-1	4	-2	9	-3
Cc1sc(NC(=O)Nc2ccccc2)c(C(N)=O)c1C	-2	37*	38	1	2	-1	5	0
Cc1cc(C)c2nc(NNC(=O)c3ccc(S(=O)(=O)N4CCCC(C)C4)cc3)sc2c1 (configuration not stated)	-7	39*	14	2	-3	1	-35	5
CC(=O)Oc1ccc(C(=O)O)cc1OC(C)=O	-1	70*	24	1	-2	-1	50*	-5
Cc1ccccc1C(=O)NNC(=S)NC(=O)COc1ccccc1	-3	-55	22	13	3	-2	nt	nt
Cc1cccc(NC(=S)NCc2ccco2)n1	-2	38*	-9	-17	-2	-1	-35	1
CN(C)/C=C/C(=O)c1ccccc1	1	-4	nt	-5	1	-9	nt	nt
CCOC(=O)c1c(-c2cccs2)csc1N	-2	36*	11	1	0	-2	-42	-2
CSc1cccc(NC(=O)C(=O)NCc2ccccc2)c1	-5	-3	-1	0	1	-10	nt	nt
COc1cc(OC)c2c(O)c3c(=O)cc(C)oc3c(-c3c(OC)cc4cc5c(c(O)c4c3O)C(=O)CC(C)(O)O5)c2c1 (configuration not stated)	nt	nt	nt	nt	2	nt	nt	nt
Nc1cccc(C(=O)OCC(=O)c2ccccc2)c1	-3	-11	4	-8	3	-2	nt	nt
CC(=O)C1=C(c2ccccc2)NC(=S)NC1c1ccc(O)c(O)c1 (configuration not stated)	-5	74*	99*	13	-2	-1	68*	5
CC1(c2ccc([N+](=O)[O-])cc2)Nc2ccccc2S1 (configuration not stated)	-6	35*	11	-12	1	2	-29	0
Cc1nn(-c2ccccc2)c2nc(N)c(C#N)c(-c3ccc(O)c(O)c3)c12	-4	70*	5	15	-2	0	48*	0
CCCC(=O)n1nc(-c2cccnc2)nc1NCc1ccc(OC)cc1	nt	-2	nt	-23	-3	-4	nt	nt
Cc1ccc(C(=O)NNC(=S)NC(=O)COc2ccccc2)cc1	-3	9	4	-1	1	-2	nt	nt
CCOC(=O)CC[C@@H]1CC[C@]2(CCCN(Cc3ccc(OC)cc3)C2)O1	nt	nt	nt	nt	1	nt	nt	nt
SMILES	MIN6 prolif	PfM18AAP inh-1	ALR inh	JMJD2C inh	SMARCA2 act	Exocytosis inh	PfM18AAP inh-2	CTSL1 counter
COC(=O)[C@]12C[C@H](CC(=O)N3CCN(C(=O)c4ccco4)CC3)C(=O)N(CCc3ccc(OC)c(OC)c3)C1=C[C@H](COCc1ccccc1)O[C@@H]2C	nt	nt	nt	nt	-2	nt	nt	nt
COc1ccc(OC)c(N2C(=O)c3ccccc3C2c2nnnn2-c2ccc3c(c2)OCCO3)c1 (configuration not stated)	nt	nt	nt	nt	1	-6	nt	nt
CC(C)CCN1C(=O)c2ccccc2C1c1nnnn1-c1ccc2c(c1)OCCO2 (configuration not stated)	nt	nt	nt	nt	0	-1	nt	nt
Cc1ccc(Nc2nc(-c3ccccc3)c(CC(=O)O)s2)cc1	0	11	0	3	0	-1	nt	nt
O=C(c1ccc(SCc2ccco2)c([N+](=O)[O-])c1)N1CCOCC1	-4	34*	2	-24	-1	-3	-36	-6
N#CC(=C1CCCC1)c1nc(-c2ccccc2)cs1	-2	-2	-11	38	6	-1	nt	nt
CCOC(=O)c1c(C)oc2c(CC(=O)c3ccccc3)c(Cl)c(O)c(O)c12	nt	45*	9	-12	-3	-2	24	3
CC1(C(=O)NS(=O)(=O)c2ccc(Br)cc2)CCN1C(=O)c1cccc(F)c1 (configuration not stated)	nt	nt	nt	nt	-3	-11	nt	nt
Cc1cc(N/N=C/c2ccccc2O)nc(-c2ccccc2O)n1	-4	42*	0	14	-2	-3	40*	9
O=C(NNc1cccc(Cl)n1)Nc1cccc(Cl)c1	-3	52*	5	-16	4	1	49*	2
Nc1ccn([C@@H]2O[C@H](C(=O)N[C@H](Cc3ccccc3)C(=O)N3CCN(CCO)CC3)[C@@H](O)[C@H]2O)c(=O)n1	nt	nt	nt	nt	-3	nt	nt	nt
COc1ccc(C2/C(=C(/O)c3ccc(C)cc3)C(=O)C(=O)N2c2ccccn2)cc1OC (configuration not stated)	-4	-2	-5	0	-2	-2	nt	nt
CC(=O)N(c1ccc2oc(=O)sc2c1)S(=O)(=O)c1cccs1	-5	40*	nt	-8	1	-1	-23	3
CCOc1ccc(C(=O)C(CN2CCOCC2)c2ccccc2)cc1 (configuration not stated)	nt	-1	0	-13	-4	2	nt	nt
Cc1cc2c(nc1C)CCCN2Cc1ccc(Br)cc1	nt	nt	nt	nt	-6	nt	nt	nt
COC(=O)C1CCCN(C(=O)C2CCN(S(=O)(=O)c3ccccc3[N+](=O)[O-])CC2)C1 (configuration not stated)	nt	nt	nt	nt	-3	nt	nt	nt
O=C1C[C@@H](O)[C@H](O)c2cccc(O)c21	nt	nt	nt	nt	2	nt	nt	nt
